# Reference: PubChem BioAssay
# Active and inactive are the calls of the source.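 The calls were made as follows: active = compounds killing one labelled cell type while sparing the other, by normalised counts and ratio limits, not self-fluorescent; inactive = the rest.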
# Assay: EMT-state selective cytotoxicity in co-culture – imaging, PC-3E GFP, TEM4-18 mCherry, primary screen (AID 1345086);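 also: normalised mesenchymal count divided by normalised epithelial count so high means epithelial killing; cells exposed to compound for 72 h before imaging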
# Settings: PC-3E GFP / TEM4-18 mCherry co-culture, imaging cell counts; at 1 µM; actives lie on both sides; counts scaled to control wells, 1 = unselective
row,Compound,red/green cell ratio (normalised)
1,CC(=O)C1=C(O)C=C2Oc3c(C(N)=O)c(O)cc(O)c3[C@@]2(C)C1=O,1.13 (inactive)
2,C=C1C(=O)O[C@@H]2C(=O)O[C@@H](CCCCCCCC)[C@H]12,0.86 (inactive)
3,O=C(Cc1ccccc1)NCC1O[C@@H](OC2C(NC(=O)Cc3ccccc3)C[C@@H](NC(=O)Cc3ccccc3)[C@H](OC3OC(COS(=O)(=O)O)[C@@H](OS(=O)(=O)O)[C@H](NC(=O)Cc4ccccc4)[C@H]3OS(=O)(=O)O)[C@H]2OS(=O)(=O)O)[C@H](OS(=O)(=O)O)[C@@H](OS(=O)(=O)O)C1OS(=O)(=O)O (stereo not given in full),1.14 (inactive)
4,CCC(C)[C@H]1O[C@]2(C=C[C@@H]1C)C[C@@H]1C[C@@H](C/C=C(\C)[C@@H](OC3C[C@H](OC)C(O[C@H]4C[C@H](OC)[C@@H](O)[C@H](C)O4)[C@H](C)O3)[C@@H](C)/C=C/C=C3\COC4[C@H](OC)C(C)=C[C@@H](C(=O)O1)[C@]34O)O2 (stereo not given in full),0.83 (inactive)
5,Oc1ccc2ccccc2c1Oc1ccc2ccccc2c1,0.92 (inactive)
6,O=C(O)C(O)C(O)C(O)C(O)C(=O)O (stereo not given),1.01 (inactive)
7,COC(=O)[C@@]12Oc3ccc(-c4ccc5c(c4O)C(O)=C4C(=O)C[C@H](C)[C@H](O)[C@]4(C(=O)OC)O5)c(O)c3C(O)=C1C(=O)C[C@H](C)[C@@H]2O,1.15 (inactive)
8,COc1cccc(Oc2c(O)cc(C)cc2CC(=O)c2cc(C)cc(O)c2C(=O)c2c(O)cccc2O)c1C(=O)O,1.1 (inactive)
9,CC(C)CC1OC23SCC(c4ccccc4)N2C(=O)C1C(C)S3 (stereo not given),0.8 (inactive)
10,Cc1ccc(S[C@H]2OC(CO)C(O)[C@@H]3OC(=O)N[C@H]23)cc1 (stereo not given in full),0.98 (inactive)
11,OC[C@H]1O[C@H](OC[C@H]2O[C@@H](O)[C@H](O)[C@@H](O)[C@@H]2O)[C@H](O)[C@@H](O)[C@H]1O,0.93 (inactive)
12,COc1c(N2CC[C@@H](CN)C2)c(F)cc2c(=O)c(C(=O)O)cn(Cc3ccc4ccccc4c3)c12,1.09 (inactive)
13,COC(=O)CCC(C)C1CCC2C3CC[C@@H]4C[C@H](O)CC[C@]4(C)C3C[C@H](O)[C@]12C (stereo not given in full),0.9 (inactive)
14,C=C[C@@](C)(O)CCC1C(=C)C[C@H](OC(C)=O)C2C(C)(C)CCCC12C (stereo not given in full),1.05 (inactive)
15,CCOC(=O)O[C@]1(C(=O)COC(=O)CC)CCC2C3CCC4=CC(=O)C=C[C@]4(C)C3[C@@H](O)C[C@@]21C (stereo not given in full),0.87 (inactive)
16,CC1(C)C2CCC1(C)C(O)C2 (stereo not given),1.2 (inactive)
17,O=C1Cc2cc(O)ccc2O1,1.26 (inactive)
18,CC(C)(C)Oc1c(F)c(F)nc(F)c1Cl,0.97 (inactive)
19,C[C@H]1[C@H]2CCC3C4CC=C5C[C@@H](N(C)C)CC[C@]5(C)C4CC[C@@]32CN1C (stereo not given in full),0.93 (inactive)
20,C#C[C@H](O)COc1ccc(C(=O)O)cc1,1.18 (inactive)

row,Compound,red/green cell ratio (normalised)
1,CNC1C(O[C@@H]2OC(CO)C(N)[C@H](O)C2O)OC2CC(N)[C@@H](OC3C(N)C[C@@H](N)C(O)[C@H]3O)OC2C1O (stereo not given in full),1.2 (inactive)
2,COc1ccc2oc(-c3ccccc3OC)cc(=O)c2c1,0.85 (inactive)
3,COC(=O)[C@H](Cc1ccccc1)NC(=O)/C(=C1\OC(=O)C(c2ccccc2)=C1O)c1ccccc1,0.97 (inactive)
4,CC(C)[C@@H]1CC[C@]2(CO2)[C@@H]2C(=O)OCC(C(=O)O)=C[C@H]21,1.02 (inactive)
5,CC(C)(C)OC(=O)NCCCC(NC(=O)C(Cc1ccccc1)NC(=O)OC(C)(C)C)C(=O)O (stereo not given),0.88 (inactive)
6,CC(=O)O[C@H]1CC[C@]2(C)C3CC[C@@]4(C)C(CC5O[C@@]6(CCC(C)CO6)[C@@H](C)C54)C3CC[C@@H]2C1 (stereo not given in full),1.09 (inactive)
7,O=C(C/C=C/c1ccc(O)c(O)c1)O[C@H](Cc1ccc(O)c(O)c1)C(=O)O,1.06 (inactive)
8,NC(CSSCC(N)C(=O)O)C(=O)O (stereo not given),0.92 (inactive)
9,O=C1NCC[C@@H]1Oc1ccc(Oc2cnc3ccc(Cl)cc3n2)cc1,0.74 (inactive)
10,CCN1CCN(c2c(F)cc3c(=O)c(C(=O)O)cn4c3c2OC[C@@H]4C)CC1,0.75 (inactive)
11,OCC(O)C(O)C(O)C(O)C(O)CO (stereo not given),0.95 (inactive)
12,CC1(C)CC2C1CCC1(CBr)CCC3C(CC(=O)O)C(=O)OC32C1 (stereo not given),0.9 (inactive)
13,COC(=O)CCC(=O)NC(=O)Cc1ccccc1,0.93 (inactive)
14,O=C1N[C@@H]2[C@@H](Sc3ccccc3)OC(CO)C(O)[C@@H]2O1 (stereo not given in full),0.97 (inactive)
15,O=c1cc(-c2ccccc2)oc2cc(O)ccc12,0.8 (inactive)
16,NCC1O[C@@H](OC2C(N)C[C@@H](N)C(OC3OC(CO)[C@@H](O)C(N)[C@H]3O)[C@H]2O)C(O)[C@@H](O)C1O (stereo not given in full),1.1 (inactive)
17,CC/C=C1C=C(/C=C/CO)C(=O)O/1,1.01 (inactive)
18,C[C@@H](O)[C@H]1C(=O)N2C(C(=O)O)=C(SC3CN[C@H](C(=O)N(C)C)C3)[C@H](C)[C@H]12 (stereo not given in full),1.01 (inactive)
19,C[C@H](Oc1ccc(Oc2ccc3ncc(Cl)nc3c2)cc1)C(=O)O,0.92 (inactive)
20,CC(=O)OCC1=C[C@]2(O)CC3=C(CC24O[C@@H]4C1=O)[C@@]1(C)CCCC(C)(C)[C@@H]1CC3 (stereo not given in full),1.02 (inactive)
